# Assay results reported in the supplement of paper PMC8728848.
# The full list was thinned out, with the strongest signals kept by preference.
# Key:
# Assay in all cases: glycan array binding signal (z-score within array); higher = stronger binding
# Conditions in all cases: glycan notation: IUPAC condensed, linker removed
# GalNAc(b1-3)GalNAc = biological target: GalNAc(b1-3)GalNAc
# Procedure, shortened: (§1)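 Glycan array data were curated from 3228 arrays in the Consortium for Functional Glycomics database and kept only where the protein sequence was available. Glycan names were converted to IUPAC-condensed notation, and columns mapping to the same glycan were averaged. The binding signal is a within-array Z-score, averaged across arrays of the same protein sequence at different concentrations or buffers and across linkers. Negative Z-scores can be read as non-binding.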
# GalNAc(b1-3)GlcNAc = biological target: GalNAc(b1-3)GlcNAc
# Procedure, shortened: as §1
# [1] = biological target: GalNAc(b1-4)GlcNAc(b1-2)Man(a1-3)[GalNAc(b1-4)GlcNAc(b1-2)Man(a1-6)]Man(b1-4)GlcNAc(b1-4)GlcNAc
# Procedure, shortened: as §1
# GlcA(b1-3)GlcNAc = biological target: GlcA(b1-3)GlcNAc
# Procedure, shortened: as §1
# [2] = biological target: GlcNAc(b1-2)[GlcNAc(b1-4)]Man(a1-3)[GlcNAc(b1-4)][GlcNAc(b1-2)Man(a1-6)]Man(b1-4)GlcNAc(b1-4)GlcNAc
# Procedure, shortened: as §1
# [3] = biological target: GlcNAc(b1-3)Gal(b1-4)GlcNAc(b1-3)Gal(b1-4)GlcNAc(b1-3)Gal(b1-4)GlcNAc(b1-3)Gal(b1-4)GlcNAc(b1-2)Man(a1-3)[GlcNAc(b1-3)Gal(b1-4)GlcNAc(b1-3)Gal(b1-4)GlcNAc(b1-3)Gal(b1-4)GlcNAc(b1-3)Gal(b1-4)GlcNAc(b1-2)Man(a1-6)]Man(b1-4)GlcNAc(b1-4)[Fuc(a1-6)]GlcNAc
# Procedure, shortened: as §1
# Kdn(a2-6)Gal(b1-4)GlcNAc = biological target: Kdn(a2-6)Gal(b1-4)GlcNAc
# Procedure, shortened: as §1
# [4] = biological target: Man(a1-2)Man(a1-3)[Man(a1-2)Man(a1-6)]Man
# Procedure, shortened: as §1
# [5] = biological target: Man(a1-2)Man(a1-6)[Man(a1-3)]Man(a1-6)[Man(a1-2)Man(a1-2)Man(a1-3)]Man(b1-4)GlcNAc(b1-4)GlcNAc
# Procedure, shortened: as §1
# [6] = biological target: Neu5Ac(a2-3)Gal(b1-3)GalNAc(b1-3)Gal(a1-4)Gal(b1-4)Glc
# Procedure, shortened: as §1
# [7] = biological target: Neu5Ac(a2-3)Gal(b1-4)GlcNAc(b1-2)Man
# Procedure, shortened: as §1
# [8] = biological target: Neu5Ac(a2-3)Gal(b1-4)GlcNAc(b1-3)Gal(b1-4)GlcNAc(b1-3)[Neu5Ac(a2-3)Gal(b1-4)GlcNAc(b1-3)Gal(b1-4)GlcNAc(b1-6)]GalNAc
# Procedure, shortened: as §1
# [9] = biological target: Neu5Ac(a2-3)Gal(b1-4)GlcNAc(b1-3)Gal(b1-4)GlcNAc(b1-6)[Gal(b1-3)]GalNAc
# Procedure, shortened: as §1
# [10] = biological target: Neu5Ac(a2-3)Gal(b1-4)GlcNAc6S
# Procedure, shortened: as §1
# [11] = biological target: Neu5Ac(a2-3)Gal6S(b1-4)GlcNAc
# Procedure, shortened: as §1
# Neu5Ac(a2-3)GalNAc = biological target: Neu5Ac(a2-3)GalNAc
# Procedure, shortened: as §1
# [12] = biological target: Neu5Ac(a2-6)Gal(b1-3)GlcNAc(b1-3)[Gal(b1-4)GlcNAc(b1-6)]Gal(b1-4)Glc
# Procedure, shortened: as §1
# [13] = biological target: Neu5Ac(a2-6)Gal(b1-4)GlcNAc(b1-2)[Neu5Ac(a2-6)Gal(b1-4)GlcNAc(b1-4)]Man(a1-3)[GlcNAc(b1-4)][Neu5Ac(a2-6)Gal(b1-4)GlcNAc(b1-4)Man(a1-6)]Man(b1-4)GlcNAc(b1-4)GlcNAc
# Procedure, shortened: as §1
# [14] = biological target: Neu5Ac(a2-6)Gal(b1-4)GlcNAc(b1-2)[Neu5Ac(a2-6)Gal(b1-4)GlcNAc(b1-6)]Man(a1-6)[Neu5Ac(a2-6)Gal(b1-4)GlcNAc(b1-2)Man(a1-3)][GlcNAc(b1-4)]Man(b1-4)GlcNAc(b1-4)GlcNAc
# Procedure, shortened: as §1
# [15] = biological target: Neu5Ac(a2-6)Gal(b1-4)GlcNAc(b1-3)Gal(b1-3)GlcNAc
# Procedure, shortened: as §1
# [16] = biological target: Neu5Ac(a2-8)Neu5Ac(a2-3)Gal(b1-3)GalNAc(b1-4)[Neu5Ac(a2-8)Neu5Ac(a2-3)]Gal(b1-4)Glc
# Procedure, shortened: as §1
# [17] = biological target: Neu5Gc(a2-3)Gal(b1-3)[Fuc(a1-4)]GlcNAc
# Procedure, shortened: as §1
binder,measurement,setting,value
"AntigenI/IIA3VP1 (Streptococcus mutans), C9E3B4 (protein) AANEADYQAKLTAYQTELARVQKANADAKAAYEAAVAANNAANAALTAENTAIKKRNADAKADYEAKLAKYQADLAKYQKDLADYPVKLKAYEDEQASIKAALAELEKHKNEDGNLTEPSAQNLVYDLEPNANLSLTTDGKFLKASAVDDAFSKSTSKAKYDQKILQLDDLDITNLEQSNDVASSMELYGNFGDKAGWSTTVSNNSQVKWGSVLLERGQSATATYTNLQNSYYNGKKISKIVYKYTVDPKSKFQGQKVWLGIFTDPTLGVFASAYTGQVEKNTSIFIKNEFTFYDEDGKPINFDNALLSVASLNREHNSIEMAKDYSGKFVKISGSSIGEKNGMIYATDTLNFKQGEGGSRWTMYKNSQAGSGWDSSDAPNSWYGAGAIKMSGPNNYVTVGATSATNVMPVSDMPVVPGKDNTDGKKPNIWYSLNGKIRAVNVPKVTKEKPTPPVKPTAPTKPTYETEKPLKPAPVAPNYEKEPTPPTRLEHHHHHH",glycan array binding signal (z-score),GalNAc(b1-3)GalNAc,1.37
same,glycan array binding signal (z-score),GalNAc(b1-3)GlcNAc,-0.475
same,glycan array binding signal (z-score),[1],-0.868
same,glycan array binding signal (z-score),GlcA(b1-3)GlcNAc,-0.575
same,glycan array binding signal (z-score),[2],-1.35
same,glycan array binding signal (z-score),[3],3.23
same,glycan array binding signal (z-score),Kdn(a2-6)Gal(b1-4)GlcNAc,-1.05
same,glycan array binding signal (z-score),[4],-0.805
same,glycan array binding signal (z-score),[5],0.975
same,glycan array binding signal (z-score),[6],0.492
same,glycan array binding signal (z-score),[7],0.921
same,glycan array binding signal (z-score),[8],0.324
same,glycan array binding signal (z-score),[9],-0.29
same,glycan array binding signal (z-score),[10],-0.627
same,glycan array binding signal (z-score),[11],-0.68
same,glycan array binding signal (z-score),Neu5Ac(a2-3)GalNAc,-1.05
same,glycan array binding signal (z-score),[12],0.439
same,glycan array binding signal (z-score),[13],1.05
same,glycan array binding signal (z-score),[14],0.993
same,glycan array binding signal (z-score),[15],-1.1
same,glycan array binding signal (z-score),[16],-0.035
same,glycan array binding signal (z-score),[17],-0.885
